Consider 41 molecules from ChEMBL document CHEMBL4888484, “Replenishing the malaria drug discovery pipeline: Screening and hit evaluation of the MMV Hit Generation Library 1 (HGL1) against asexual blood stage Plasmodium falciparum ,using a nano luciferase reporter read-out” (2022).

Hit rate of the full screen: of about 150,000 compounds, about 540 (0.36%) showed an effect of 50% or more. The list comes from a sample in which strong results are over-represented; it also holds similar structures and randomly drawn compounds.

The experiment concerns Plasmodium falciparum. The experiment in a line: Primary screen in NF54 nanoGlo assay, in single point, at 2uM, 72h; a lower Z score goes with more inhibition. The note with it: timepoint 72 hour. In kind it is functional, Erythrocyte.
As to `Cc1ccc(CN2CCN(C(=O)Cc3cccnc3)[C@H]3CS(=O)(=O)C[C@H]32)o1`, the “% Inhibition” value is reported as 5% and the Z score is on record as -0.92.

Consider `Cc1nc(CN2C[C@@H](CO)[C@H](c3ccc(Cl)cc3)C2)co1`, for which the “% Inhibition” value is 4% and the Z score is reported as -0.83.

As for `Cc1cc(C)n2ncc(CN3C[C@@H]4CC[C@H](C3)C(=O)N4)c2n1`, the “% Inhibition” value is -11% and the Z score is recorded as 1.38.

Take `Clc1cccc2c(N3CC[C@]4(CCNC4)C3)ccnc12`: the “% Inhibition” value is on record as 23% and the Z score was -3.12.

Take `Cc1ccc(C)n1[C@@H](Cc1cnc[nH]1)C(=O)O`: the “% Inhibition” value is recorded as -1% and the Z score came out at 0.15.

Regarding `C=CCN(C)C[C@H]1CN2CC[C@H]1C[C@@H]2CNC(=O)Nc1ccc(OC(F)(F)F)cc1`, the “% Inhibition” value turned out to be 57% and the Z score is on record as -4.08.

On to `Cn1nc(C(=O)N2CCC3(CC2)OCCO3)c2ccccc2c1=O`, for which the “% Inhibition” value was -14% and the Z score is 2.25.

For `CN(C)C1(CNc2ccc(C#N)c(Cl)c2)CCOCC1`, the “% Inhibition” value amounted to -5% and the Z score was 0.53.

As for `C[C@@H](Cc1ccc(F)cc1)NCC(C)(C)C(N)=O`, the “% Inhibition” value is listed as -4% and the Z score is given as 0.56.

`CN(C(=O)CCC(F)(F)F)C1CC2CCC(C1)N2` (configuration not stated): the “% Inhibition” value was -19% and the Z score is 1.62.

With `CC(C)n1ccc(C(=O)NC2CC(C(=O)O)c3ccccc32)n1` (configuration not stated), the “% Inhibition” value came to -1% and the Z score is given as 0.16.

Turning to `COCCn1ccc(C(=O)N[C@H]2CCc3nc(C(C)C)nn3C2)n1`, the “% Inhibition” value amounted to 71% and the Z score was -11.17.

As for `CN(C)c1ccc(CN2CCN(CCO)[C@@H]3CS(=O)(=O)C[C@@H]32)cn1`, the “% Inhibition” value worked out at -3% and the Z score is given as 0.58.

For the molecule `COc1ccc(NC(=O)CN2CC=C(c3cnn(C)c3)CC2)cc1Cl`, the “% Inhibition” value is -9% and the Z score is 1.67.

For the molecule `CC(C)CCC(=O)N1CCC2CCN(C)CC21` (configuration not stated), the “% Inhibition” value is recorded as -3% and the Z score is 0.4.

Take `CCCc1cncnc1N1C[C@H]2CC[C@@H](C1)N(CCC)C2`: the “% Inhibition” value is 7% and the Z score came out at -1.29.

Turning to `CC(C)(C)OC(=O)N1[C@@H]2CC[C@H]1[C@@H]1C[C@]1(C(=O)O)C2`, the “% Inhibition” value was -10% and the Z score was 1.06.

As for `Cc1ccc(CNc2ncnc3[nH]ncc23)c(-n2cc(Cl)cn2)n1`, the “% Inhibition” value came to 12% and the Z score was -2.28.

On to `c1ccc2c(c1)C[C@H](Cc1ccc3c(c1)CNCC3)CO2`, for which the “% Inhibition” value is 3% and the Z score is reported as -0.36.

In the case of `COCCn1ccc(C(=O)NC(C)(C)c2ccc(F)cc2Cl)n1`, the “% Inhibition” value is 4% and the Z score amounted to -0.52.

For `Cc1ccc2c(c1)CCCN2C(=O)CN1CC=C(c2cnn(C)c2)CC1`, the “% Inhibition” value is recorded as 55% and the Z score was -3.45.

Take `CCc1cccc(N(C(=O)c2ccc(NC(C)=O)cc2)C2(C(=O)NCc3ccccc3)CCN(C(C)=O)CC2)c1`: the “% Inhibition” value came to 0% and the Z score turned out to be 0.

In the case of `Fc1cc(CNCC(F)F)ccc1Cl`, the “% Inhibition” value worked out at -7% and the Z score was found to be 0.98.

For the molecule `CC(C)(N)Cc1ccc(C(F)(F)F)cc1`, the “% Inhibition” value is on record as 1% and the Z score stood at -0.09.

As for `CN1CCC2CCN(C(=O)Nc3nccs3)C2C1` (configuration not stated), the “% Inhibition” value worked out at -8% and the Z score is 0.77.

As for `c1cc2c(cc1CCN1CCCC1)CCO2`, the “% Inhibition” value was -12% and the Z score was determined as 1.27.

Regarding `COCCn1cc(C(=O)N[C@H]2C[C@@](CO)(c3ccccc3)C2)nn1`, the “% Inhibition” value was 1% and the Z score came to -0.11.

Turning to `O=C(c1cc(F)cc(F)c1)N1CCC2(CC1)N(c1ccccc1)C(=O)CS2(=O)=O`, the “% Inhibition” value is on record as -15% and the Z score was 2.33.

Consider `CCOc1ccccc1NC(=O)CN1CC=C(c2cnn(C)c2)CC1`, for which the “% Inhibition” value turned out to be -1% and the Z score is reported as 0.1.

With `CN(Cc1ccccc1)C[C@H]1C[N@@]2CC[C@H]1C[C@@H]2CNC(=O)c1ccccc1`, the “% Inhibition” value stood at 11% and the Z score is -1.99.

As for `O=C(NCc1ccccc1)N1Cc2ccccc2-n2cccc2[C@H]1c1ccccc1`, the “% Inhibition” value came to -9% and the Z score is on record as 1.11.

Turning to `CCC(CC)c1cc([C@H]2CN3CC[C@H]2C[C@@H]3CNS(=O)(=O)Cc2ccccc2)nc(-c2ccncc2)n1`, the “% Inhibition” value is reported as 75% and the Z score is listed as -9.43.

Take `O=S(=O)(NC12CCCC1CNC2)c1onc(C2CC2)c1Cl` (configuration not stated): the “% Inhibition” value is 94% and the Z score is given as -8.97.

For `Cc1sc2ncnc(N3CCN4CCC[C@H]4C3)c2c1C`, the “% Inhibition” value is given as -5% and the Z score was 0.64.

As for `O=C(Cc1c[nH]c2ccccc12)N1CCN(Cc2nnn3c2CO[C@H](c2cccc(F)c2)C3)CC1`, the “% Inhibition” value was determined as -6% and the Z score is reported as 0.79.

With `COCCN1C[C@@H]2CC[C@H]1CN(C(=O)c1cc(C(C)C)on1)C2`, the “% Inhibition” value is 4% and the Z score is given as -0.35.

Regarding `CCc1cc(CN[C@@H](C)Cc2ccc(F)cc2)on1`, the “% Inhibition” value is -5% and the Z score is on record as 0.53.

For `Fc1cnc(N2C[C@@H](c3ccccc3)[C@@H]3[C@H]2C2CCN3CC2)nc1`, the “% Inhibition” value came to -13% and the Z score is listed as 2.17.

With `Cc1nc[nH]c1CN1C[C@H]2CC[C@@H](C1)N(C(=O)Cc1ccncc1)C2`, the “% Inhibition” value is recorded as -5% and the Z score was determined as 0.88.

On to `Cc1cc(Cl)cc2c(N3CC[C@@]4(O)CCNC[C@H]4C3)ccnc12`, for which the “% Inhibition” value is reported as 3% and the Z score is -0.52.

In the case of `O=C(c1ccccc1)c1cc(Cl)ccc1NC(=O)[C@H]1CC(=O)N(c2ccc(F)cc2)C1`, the “% Inhibition” value is reported as 56% and the Z score was -9.01.

Usually % Inhibition stands for the change of the read-out against control, counted positive when it falls.
